# Source: PubChem BioAssay
# Compounds with a hit are over-represented: about 19% of the library has one in this group of screens.
# IL-1B inflam inh: blocks inflammasome-driven IL-1 beta release; THP-1 LPS/ATP IL-1B secretion, AlphaLISA, 16 h; hits give low values; activity change, % at 57.5 µM; 360,000 tested, 4.7% active; AID 743279; in the data active = activity change below about -50%; inconclusive = mostly about -30% to -49%
#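 Secreted IL-1B measured by AlphaLISA bead assay after 16 h compound exposure of THP-1 cells; compounds (final up to 57.5 uM) added 1 h before LPS (250 ng/mL) and ATP (1.25 mM) stimulation; lower signal means less secretion.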
# DT40 TDP1 CPT: DT40-hTDP1 cell growth loss with CPT; chicken DT40 Tdp1-/-;hTDP1 cells + 20 nM CPT, ATP luminescence, 48 h; Potency, µM (series often up to 46.2 µM), actives largely listed as inhibitors; 420,000 tested, 12% active; also: nearly all actives have a fitted effect of over 55% in size
#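 Chicken DT40 Tdp1-/- cells complemented with human TDP1, 400 cells/well, exposed to compounds plus 20 nM camptothecin for at least 48 h at 37 C; viability read as ATP content by CellTiter-Glo luminescence.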
# TDP1 cell noCPT: qHTS for Inhibitors of human tyrosyl-DNA phosphodiesterase 1 (TDP1): qHTS in cells in absence of CPT; DT40 Tdp1-/- hTDP1 cells, no CPT, ATP luminescence, 48 h; Potency, µM (doses to about 46.2 µM), most hits filed as inhibitors; 420,000 tested, 15% active; also: nearly all actives have a fitted effect of over 55% in size
#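 Growth of hTDP1-complemented DT40 Tdp1-knockout cells is measured by ATP luminescence after at least 48 hr compound exposure at 37 °C, with DMSO substituting for the 20 nM CPT used in the parallel screen.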
# HT1080 IDH1KD tx: HT-1080 IDH1 knockdown cell toxicity (counter line); HT-1080 IDH1 knockdown viability, ATP luminescence, 48 h; Potency, µM (series often up to 46.1 µM), usual class: cytotoxic; 360,000 tested, 2% active; AID 686971
#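 In this qHTS, HT-1080 cells depleted of IDH1 are exposed for 48 h at 37 °C to compound titrations. Toxicity is scored from CellTiter-Glo luminescence, with DMSO as full viability and medium alone as none.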
# HT1080NT lethal: kills 2HG-producing HT-1080-NT fibrosarcoma cells. HT-1080-NT fibrosarcoma viability, CellTiter-Glo ATP luminescence, 48 h. Potency, µM (highest dose often 46.1 µM), hits mostly cytotoxic. 360,000 tested, 1.6% active;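 also: NT is the 2HG producing partner of a matched IDH1 knockdown line; nearly all actives have a fitted effect of over 55% in size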
#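 Read-out is CellTiter-Glo luminescence after 10 minutes at room temperature, following 48 hours' compound treatment of HT-1080-NT cells (750 cells/well, RPMI, 5% FBS, 37 degrees C).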
# Hits are given with their value; . = inactive; ? = inconclusive; / = no result shown; ! = not confirmed by another sample; [ ] = another dose, or the depositor's remark. Unless noted, calls follow the shape of the dose curve; as a rule, active = well fitted curve in the direction sought with a large enough effect; inconclusive = small, poorly fitted or top-dose-only effect, or another doubt; inactive = no such curve, though single readings can be large; an effect the other way counts as inactive or inconclusive.
SMILES,IL-1B inflam inh,DT40 TDP1 CPT,TDP1 cell noCPT,HT1080 IDH1KD tx,HT1080NT lethal
COc1cccc(C2CC(c3ccc(Cl)cc3Cl)Nc3nc(N)nn32)c1 (configuration not stated),.,?,23µM,.,.
COc1ccc(S(=O)(=O)N(CC(=O)Nc2cc(Cl)ccc2C)Cc2ccccc2)cc1OC,/,15µM,?,/,/
CC1CCN(CCOCCOc2ccccc2-c2ccccc2)CC1,?,23µM,?,?,.
Cc1ccc(NC(=O)C2C3/C=C\CCCCC32)cc1C (configuration not stated),.,.,.,.,.
COc1cc(C(=O)NC2CCN(C)CC2)ccc1Nc1ncc2c(n1)N(CCc1ccccc1)CCC(=O)N2C,.,23µM,15µM,?,?
COc1ccc(S(=O)(=O)N2CCN(CC(=O)NC(C)c3cccs3)CC2)cc1 (configuration not stated),.,.,?,.,.
CCN(CC)CCNCc1ccc(-c2ccc(Cl)cc2)o1,.,?,?,?,15.8µM
Cn1c(=O)c(-c2ccc(F)cc2)nc2cnc(Nc3ccccc3)nc21,/,.,.,/,/
Cc1ccsc1C(=O)NCc1ccc(F)cc1,.,.,.,.,.
Cc1cc(C)c(C(=O)/C=C/c2cccc3ccccc23)c(=O)[nH]1,-85,16µM,9.2µM,?,?
O=C(NNC1CC(=O)N(c2ccccc2)C1=O)c1ccccc1Cl (configuration not stated),.,.,.,.,.
CCOc1cc(N2CCOCC2)c(OCC)cc1NC(=O)c1cnccn1,.,21µM,23µM,.,.
CCCN(CCC)CCCNC(=O)c1cc2c(-c3ccc(Cl)cc3)nn(C)c2s1,/,13µM,8.2µM,/,/
Cc1ccc(N(C)S(=O)(=O)c2cccc(C(=O)Nc3ccc(C)cn3)c2)cc1,.,?,?,.,.
O=C1c2ccccc2C(=Cc2cccnc2)c2ccccc21,.,.,?,.,.
O=[N+]([O-])c1ccc2[nH]cc(S(=O)(=O)N3CCN(c4cccc(Cl)c4)CC3)c2c1,-95.7,?,.,23.1µM,20.6µM
CCC(O)c1nc2ccccc2n1Cc1cccc(Cl)c1 (configuration not stated),/,?,18.4µM,/,/
Cc1cccc(NC(=O)c2cnn(-c3ccccc3)c2C)c1C,?,.,.,.,.
O=C(NCc1ccccc1OC(F)(F)F)C1CCC(=O)N(Cc2ccccn2)C1 (configuration not stated),.,16.4µM,?,.,.
O=C(N/N=C/c1ccc(-c2ccccc2[N+](=O)[O-])o1)c1cccnc1,.,16.4µM,?,.,.
CC1CC(C)CN(C(=O)C2CCN(S(=O)(=O)c3cccs3)CC2)C1 (configuration not stated),.,.,?,.,.
CCOC(=O)c1c(NC(C)=O)c2c3c(sc2n1Cc1cc(C)ccc1C)CCCC3,/,5.8µM,?,/,/
Cc1ccc(S(=O)(=O)N2C3CC(c4ccccc4)N(S(=O)(=O)c4cccc(Cl)c4)CC3C(=O)C[C@H]2c2ccccc2)cc1 (some centres not stated),.,.,.,.,.
Cc1ccc(OCCSCc2nnc(NC(=O)Nc3cccc(Cl)c3)s2)cc1,.,4.6µM,4.6µM,?,?
Cc1sc(NC(=O)CN2C(=O)NC3(CCCC3)C2=O)nc1-c1ccc(F)cc1,.,?,?,.,.
SMILES,IL-1B inflam inh,DT40 TDP1 CPT,TDP1 cell noCPT,HT1080 IDH1KD tx,HT1080NT lethal
Cc1cc(C(=O)N/N=C/c2ccc(-c3cccc(Cl)c3Cl)o2)n[nH]1,.,?,?,.,.
CCOc1ccccc1NC(=O)C(c1ccccc1)N1CCN(C(=O)c2ccco2)CC1 (configuration not stated),.,.,?,.,.
CCCc1cc(=O)oc2c(C)c3c(cc12)CN(CCc1ccc(Cl)cc1)CO3,/,6.51µM,14.6µM,/,/
O=C(NNC(=S)NC(=O)C12CC3CC(CC(C3)C1)C2)c1ccncc1,.,?,?,7.94µM,12.6µM
Cn1c(NNC(=O)C(c2ccccc2)c2ccccc2)cc(=O)n(C)c1=O,.,.,.,.,.
O=c1c2cccnc2[nH]c(=S)n1CCCN1CCN(c2ccccc2F)CC1,.,?,?,.,.
O=C(Nc1ccccc1)C1=C[C@@H](c2csc3ccccc23)C[C@@H](OCc2ccc(CO)cc2)O1,.,?,?,.,.
CCOc1ccc(CCNC(=O)CCc2c(C)nc3ncnn3c2C)cc1OCC,.,.,.,.,.
C[C@H]1CN([C@@H](C)CO)C(=O)Cc2cc(NS(=O)(=O)c3cn(C)cn3)ccc2O[C@@H]1CN(C)C(=O)Nc1ccc(F)cc1,.,.,.,.,.
COc1ccccc1N(C)S(=O)(=O)c1ccc(C(=O)NC2CCCCC2)cc1,.,14.6µM,?,.,.
CC(=O)N1CCc2c(sc(NC(=O)CSc3ccc(F)cc3)c2-c2nc3ccccc3s2)C1,/,11.6µM,9.2µM,/,/
CN(C)c1ccc(C(C[N+](=O)[O-])c2c(N)n(C)c(=O)n(C)c2=O)c(F)c1C#N (configuration not stated),-63,2.3µM,2.1µM,?,?
CCc1ccc(Nc2n[n+](-c3ccccc3)c(-c3cc(OC)c(OC)cc3Br)s2)cc1,.,16.4µM,?,.,.
CCOC(=O)CNc1nc(C#N)nc(N2CCOCC2)n1,-89.7,12.6µM!,?,.,.
CC1CCCN(CCCCOc2cccc(Br)c2)C1 (configuration not stated),.,.,?,.,.
NC(=NCc1ccc(Cl)cc1Cl)NC(=O)c1nc(Cl)c(N)nc1N,/,6.2µM,4.4µM,/,/
COc1cccc(CN(C)C(=O)CSCC(=O)Nc2ccc(C)cc2)c1OC,.,?,12µM,.,.
CCCCn1c(N)c(N(CC(C)C)C(=O)CSc2ccccc2C)c(=O)[nH]c1=O,.,.,.,.,.
COc1ccc(C(=O)NC[C@H]2O[C@@H](n3cnc4c(N)ncnc43)[C@H](O)[C@@H]2O)cc1OC,.,.,.,.,.
NC(=O)c1ccccc1OCc1nnc(-c2ccccc2Br)o1,.,23µM,29µM,.,.
COc1ccc(OC)c(CCNC(=O)Cn2nc(C)c3c(C)n(-c4ccc(C)cc4)nc3c2=O)c1,-67,.,15µM,.,.
CCOC(=O)c1[nH]c(=O)[nH]c1CSc1ccccn1,.,.,.,.,.
Cc1ccc(S(=O)(=O)N2CC3C(=O)C[C@@H](c4ccccc4)N(S(=O)(=O)c4cccc(Cl)c4)C3CC2c2ccccc2)cc1 (some centres not stated),.,?,23.1µM,.,.
Cc1ccc(S(=O)(=O)CCC(=O)Nc2sccc2C#N)cc1,.,?,20.6µM,.,.
CS(=O)(=O)N(Cc1ccccc1)c1ccc(C(=O)Nc2ccc(Cl)cc2)cc1,/,?,5.8µM,/,/
CCCCNC(=O)C[C@@H]1C[C@@]2(C(=O)OCC)CCC=C2N(Cc2ccc(Cl)cc2Cl)C1=O,?,?,16µM,?,?
